# Measured values reported in ChEMBL document CHEMBL3988442, “University of Dundee, Small-Polar-MMV Screening Library” (2021).
# For some of these results: Measured potencies and affinities stand elsewhere.
# Assays:
# Set-up in all cases: scale not given: direction of the effect not stated beside the values
# [1] = target: Protein translocase subunit SecA (Escherichia coli (strain K12)) (UniProt P10408); assay: Assay to Identify E. coli SecA ATPase Inhibitors; format: functional; conditions: 30 µM
# Chain of Protein translocase subunit SecA (Escherichia coli (strain K12)) (P10408 whole entry): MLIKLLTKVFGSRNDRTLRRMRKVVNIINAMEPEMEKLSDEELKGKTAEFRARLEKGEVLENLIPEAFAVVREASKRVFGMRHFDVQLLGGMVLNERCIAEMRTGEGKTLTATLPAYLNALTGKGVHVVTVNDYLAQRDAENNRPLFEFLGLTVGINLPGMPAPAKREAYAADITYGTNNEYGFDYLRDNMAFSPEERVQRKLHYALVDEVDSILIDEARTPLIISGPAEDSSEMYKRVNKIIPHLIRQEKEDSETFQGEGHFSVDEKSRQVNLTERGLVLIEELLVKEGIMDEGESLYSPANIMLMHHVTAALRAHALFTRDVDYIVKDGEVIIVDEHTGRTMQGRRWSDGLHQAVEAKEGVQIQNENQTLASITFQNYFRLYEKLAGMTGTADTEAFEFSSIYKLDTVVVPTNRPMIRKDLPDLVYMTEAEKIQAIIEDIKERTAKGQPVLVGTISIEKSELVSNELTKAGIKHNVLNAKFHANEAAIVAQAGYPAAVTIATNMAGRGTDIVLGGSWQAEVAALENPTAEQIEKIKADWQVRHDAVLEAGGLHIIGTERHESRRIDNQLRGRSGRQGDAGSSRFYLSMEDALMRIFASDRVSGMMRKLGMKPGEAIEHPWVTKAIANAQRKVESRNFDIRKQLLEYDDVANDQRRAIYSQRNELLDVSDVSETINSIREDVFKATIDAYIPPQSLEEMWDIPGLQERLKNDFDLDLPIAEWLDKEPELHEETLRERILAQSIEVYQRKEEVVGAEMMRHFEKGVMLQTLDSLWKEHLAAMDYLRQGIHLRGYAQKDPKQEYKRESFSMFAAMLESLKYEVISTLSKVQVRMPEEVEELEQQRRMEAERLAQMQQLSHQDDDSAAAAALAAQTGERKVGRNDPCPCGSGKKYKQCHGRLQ
# [2] = target: T1, Ubiquitin-activating enzyme e1, putative (Leishmania donovani (strain BPK282A1)) (UniProt E9BSI1); assay: Leishmania donovani Ubiquitin Activating Enzyme (LdE1); format: functional; conditions: 30 µM
# T1 sequence (whole entry): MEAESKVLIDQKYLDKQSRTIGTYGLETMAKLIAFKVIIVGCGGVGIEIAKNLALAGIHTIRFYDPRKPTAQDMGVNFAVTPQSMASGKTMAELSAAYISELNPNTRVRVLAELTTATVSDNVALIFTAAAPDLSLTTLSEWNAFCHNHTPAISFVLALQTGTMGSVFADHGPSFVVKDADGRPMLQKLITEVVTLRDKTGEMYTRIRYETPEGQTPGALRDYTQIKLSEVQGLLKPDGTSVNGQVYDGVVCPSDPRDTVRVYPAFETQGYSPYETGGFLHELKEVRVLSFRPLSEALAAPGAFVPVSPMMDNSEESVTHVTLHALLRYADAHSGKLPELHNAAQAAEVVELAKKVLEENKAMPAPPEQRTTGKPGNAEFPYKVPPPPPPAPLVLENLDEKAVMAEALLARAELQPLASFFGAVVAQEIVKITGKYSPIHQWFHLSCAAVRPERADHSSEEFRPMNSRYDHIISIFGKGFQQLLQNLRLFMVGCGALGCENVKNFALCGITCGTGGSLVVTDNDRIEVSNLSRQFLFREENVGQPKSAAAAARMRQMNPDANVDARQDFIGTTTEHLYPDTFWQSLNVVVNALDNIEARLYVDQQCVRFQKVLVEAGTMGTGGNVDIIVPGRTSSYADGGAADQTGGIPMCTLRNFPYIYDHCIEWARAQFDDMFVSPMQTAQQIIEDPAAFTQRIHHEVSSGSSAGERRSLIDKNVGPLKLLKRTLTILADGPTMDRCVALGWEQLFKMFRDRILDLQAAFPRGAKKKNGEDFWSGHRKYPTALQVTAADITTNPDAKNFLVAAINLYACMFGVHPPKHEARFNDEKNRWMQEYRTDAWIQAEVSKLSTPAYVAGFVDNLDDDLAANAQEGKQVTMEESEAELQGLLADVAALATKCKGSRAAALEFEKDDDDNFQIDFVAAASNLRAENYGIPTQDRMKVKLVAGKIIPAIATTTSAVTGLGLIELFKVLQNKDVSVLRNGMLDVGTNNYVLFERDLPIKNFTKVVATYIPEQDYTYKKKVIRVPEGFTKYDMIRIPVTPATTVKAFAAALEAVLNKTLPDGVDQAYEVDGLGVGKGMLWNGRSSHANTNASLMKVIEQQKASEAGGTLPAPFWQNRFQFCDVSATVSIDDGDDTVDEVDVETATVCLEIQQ
# [3] = target: AMP-activated protein kinase, AMPK (Homo sapiens) (UniProt P54646+O43741+P54619+Q9UGJ0+Q9Y478+Q13131+Q9UGI9); assay: AMP-dependent Kinase enzyme assay. An in vitro enzyme assay that detects ADP turnover that is directly proportional to AMPK activity. This uses naive AMPK that is activated during the assay with MK-8722; format: functional; conditions: 30 µM
# [4] = target: Sialic acid-binding Ig-like lectin 9 (Homo sapiens) (UniProt Q9Y336); assay: Hs-Siglec9 ALPHAscreen SOP 20170721; conditions: 10 µM
# Chain of Sialic acid-binding Ig-like lectin 9 (Homo sapiens) (Q9Y336 whole entry): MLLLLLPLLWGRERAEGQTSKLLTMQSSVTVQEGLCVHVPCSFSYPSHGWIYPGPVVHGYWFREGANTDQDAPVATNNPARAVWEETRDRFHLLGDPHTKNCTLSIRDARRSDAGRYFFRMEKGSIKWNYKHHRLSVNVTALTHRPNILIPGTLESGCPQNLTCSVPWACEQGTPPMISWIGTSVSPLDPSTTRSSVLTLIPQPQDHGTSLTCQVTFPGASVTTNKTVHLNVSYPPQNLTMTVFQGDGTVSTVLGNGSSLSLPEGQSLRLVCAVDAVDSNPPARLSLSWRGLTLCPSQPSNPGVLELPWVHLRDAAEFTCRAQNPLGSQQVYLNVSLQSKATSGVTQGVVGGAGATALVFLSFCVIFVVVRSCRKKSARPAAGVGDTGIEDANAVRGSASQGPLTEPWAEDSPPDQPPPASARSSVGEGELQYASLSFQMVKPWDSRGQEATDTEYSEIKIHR
# Trypanosoma cruzi = assay: Trypanosoma cruzi phosphomannomutase and mannose-1-phosphate guanylyltransferase assay; format: functional; conditions: 10 µM
# [5] = target: T2, Arginase-2, mitochondrial (Homo sapiens) (UniProt P78540); assay: in vitro enzyme assay to detect the production of urea directly proportional to the activity of Arginase II; format: functional; conditions: 33.3 µM; further: in the data most compounds retested in dose-response had high values
# T2 sequence (whole entry): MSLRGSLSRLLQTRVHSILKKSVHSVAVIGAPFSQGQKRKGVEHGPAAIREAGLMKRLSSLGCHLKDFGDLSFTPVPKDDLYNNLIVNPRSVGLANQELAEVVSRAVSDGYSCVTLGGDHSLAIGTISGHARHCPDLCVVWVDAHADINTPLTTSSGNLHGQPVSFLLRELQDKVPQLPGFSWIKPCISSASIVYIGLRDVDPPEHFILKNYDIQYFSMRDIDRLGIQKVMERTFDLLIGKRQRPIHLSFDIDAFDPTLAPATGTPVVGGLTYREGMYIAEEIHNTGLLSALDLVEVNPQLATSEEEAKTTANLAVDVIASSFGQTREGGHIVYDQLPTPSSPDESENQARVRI
# [6] = target: T3, Proteasome subunit beta (Trypanosoma cruzi) (UniProt O96673); assay: Trypanosoma cruzi proteasome chymotrypsin-like activity (TcProtChymo) assay.; further: in the data most compounds retested in dose-response had high values; format: functional; conditions: 9.37 µM
# T3 sequence (whole entry): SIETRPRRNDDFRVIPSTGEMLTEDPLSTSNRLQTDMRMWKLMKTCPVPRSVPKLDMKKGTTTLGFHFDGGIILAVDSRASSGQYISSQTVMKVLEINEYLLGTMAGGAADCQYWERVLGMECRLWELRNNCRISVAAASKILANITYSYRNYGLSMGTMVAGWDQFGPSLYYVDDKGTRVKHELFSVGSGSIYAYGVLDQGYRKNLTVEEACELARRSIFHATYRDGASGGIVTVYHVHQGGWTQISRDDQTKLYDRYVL
# Homo sapiens = organism: Homo sapiens; assay: To identify inhibition of the IFN signalling (Jak-Stat) pathway via expression of an eGFP reporter gene under the control of an IFN-stimulated response element (ISRE) containing MxA promoter.; format: functional; conditions: 30 µM
# [7] = target: T4, Tyrosyl-tRNA synthetase, putative (Trypanosoma cruzi (strain CL Brener)) (UniProt Q4DSP6); assay: Trypanosoma cruzi tyrosyl tRNA synthetase (TcYRS) _High Tyrosine SOP; format: functional; conditions: 30 µM; further: in the data most compounds retested in dose-response had high values
# T4 sequence (whole entry): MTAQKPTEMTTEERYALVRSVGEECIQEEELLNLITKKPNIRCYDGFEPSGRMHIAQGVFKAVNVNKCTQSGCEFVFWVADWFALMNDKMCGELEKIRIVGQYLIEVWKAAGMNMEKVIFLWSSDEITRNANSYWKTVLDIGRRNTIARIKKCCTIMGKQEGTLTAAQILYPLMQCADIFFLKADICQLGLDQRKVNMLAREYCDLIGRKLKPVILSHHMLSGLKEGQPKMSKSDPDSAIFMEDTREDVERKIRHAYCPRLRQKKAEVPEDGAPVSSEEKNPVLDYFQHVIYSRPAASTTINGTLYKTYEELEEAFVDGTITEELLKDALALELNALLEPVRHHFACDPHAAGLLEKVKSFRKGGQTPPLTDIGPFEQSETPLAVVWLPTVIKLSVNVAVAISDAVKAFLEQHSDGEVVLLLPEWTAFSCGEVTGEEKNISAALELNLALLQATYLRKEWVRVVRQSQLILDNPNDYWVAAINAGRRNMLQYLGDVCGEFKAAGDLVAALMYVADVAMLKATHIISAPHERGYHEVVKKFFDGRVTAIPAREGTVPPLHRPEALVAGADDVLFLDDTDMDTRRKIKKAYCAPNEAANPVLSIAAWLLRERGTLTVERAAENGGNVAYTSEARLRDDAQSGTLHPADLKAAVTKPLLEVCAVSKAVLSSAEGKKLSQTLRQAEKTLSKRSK
# [8] = target: T4, Tyrosyl-tRNA synthetase, putative (Trypanosoma cruzi (strain CL Brener)); assay: Trypanosoma cruzi tyrosyl tRNA synthetase (TcYRS) SOP; format: functional; conditions: 30 µM
# [9] = target: Chromo domain-containing protein 1 (Saccharomyces cerevisiae (strain ATCC 204508 / S288c) (Baker's yeast)) (UniProt P32657); assay: ScCHD-1 Enzyme Inhibition Assay; format: functional; conditions: 30 µM; further: in the data most compounds retested in dose-response had high values
# Chain of Chromo domain-containing protein 1 (Saccharomyces cerevisiae (strain ATCC 204508 / S288c) (Baker's yeast)) (P32657 whole entry, the tested form may be a part): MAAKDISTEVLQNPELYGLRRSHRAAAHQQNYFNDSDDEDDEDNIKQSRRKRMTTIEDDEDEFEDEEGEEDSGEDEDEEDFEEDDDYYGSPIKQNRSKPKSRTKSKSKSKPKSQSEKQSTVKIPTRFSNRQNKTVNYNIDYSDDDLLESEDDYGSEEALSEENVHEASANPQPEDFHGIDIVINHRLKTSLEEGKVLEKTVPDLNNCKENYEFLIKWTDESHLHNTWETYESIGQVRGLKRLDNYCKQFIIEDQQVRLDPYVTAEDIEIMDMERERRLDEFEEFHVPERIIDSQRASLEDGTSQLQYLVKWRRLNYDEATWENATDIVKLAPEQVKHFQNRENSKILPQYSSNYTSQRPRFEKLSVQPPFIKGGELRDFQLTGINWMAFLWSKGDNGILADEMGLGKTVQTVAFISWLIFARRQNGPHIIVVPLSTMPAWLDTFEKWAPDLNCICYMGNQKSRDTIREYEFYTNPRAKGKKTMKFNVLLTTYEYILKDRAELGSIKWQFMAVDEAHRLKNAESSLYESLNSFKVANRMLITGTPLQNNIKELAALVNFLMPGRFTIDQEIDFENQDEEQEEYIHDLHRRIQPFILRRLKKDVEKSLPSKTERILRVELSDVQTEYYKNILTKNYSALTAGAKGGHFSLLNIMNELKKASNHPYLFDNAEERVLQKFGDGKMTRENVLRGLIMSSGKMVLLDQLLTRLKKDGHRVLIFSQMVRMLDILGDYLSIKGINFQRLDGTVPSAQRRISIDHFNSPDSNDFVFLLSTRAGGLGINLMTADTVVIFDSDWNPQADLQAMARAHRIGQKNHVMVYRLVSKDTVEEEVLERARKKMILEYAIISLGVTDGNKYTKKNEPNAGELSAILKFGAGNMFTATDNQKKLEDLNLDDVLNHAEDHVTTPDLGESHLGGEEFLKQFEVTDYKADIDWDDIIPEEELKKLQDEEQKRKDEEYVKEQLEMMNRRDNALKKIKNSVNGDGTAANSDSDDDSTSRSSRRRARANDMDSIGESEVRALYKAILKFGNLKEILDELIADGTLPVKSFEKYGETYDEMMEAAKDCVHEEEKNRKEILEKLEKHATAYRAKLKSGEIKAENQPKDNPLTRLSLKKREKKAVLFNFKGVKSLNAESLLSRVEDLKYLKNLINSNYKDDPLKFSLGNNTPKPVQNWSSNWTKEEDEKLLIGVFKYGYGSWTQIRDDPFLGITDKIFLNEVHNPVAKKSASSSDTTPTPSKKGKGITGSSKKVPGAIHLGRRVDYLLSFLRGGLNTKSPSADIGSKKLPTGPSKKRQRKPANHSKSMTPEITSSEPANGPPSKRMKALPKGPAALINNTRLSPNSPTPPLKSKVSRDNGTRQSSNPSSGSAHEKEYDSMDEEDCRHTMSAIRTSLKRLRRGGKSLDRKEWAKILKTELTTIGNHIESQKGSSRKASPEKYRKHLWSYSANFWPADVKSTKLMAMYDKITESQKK
SMILES,Percent Effect [1] [%],Percent Effect [2] [%],Percent Effect [3] [%],Percent Effect [4] [%],Percent Effect (Trypanosoma cruzi) [%],Percent Effect [5] [%],Percent Effect [6] [%],Percent Effect (Homo sapiens) [%],Percent Effect [7] [%],Percent Effect [8] [%],Percent Effect [9] [%]
CN(C)CC(=O)N1CCOCC2(C1)CN(c1ccccc1)C(=O)CO2 (stereo not drawn),1.58,8,11.2,-1.53,-4.05,-56.8,3.08,-9.58,5.21,-22.5,-7.95
CCCC(NC(=O)c1ccc(OC)cc1F)c1nnn[nH]1 (stereo not drawn),-2.26,5.33,-8.28,11.5,5.16,17.2,9.24,-13.2,4.92,8.64,-4.91
Cc1cc(CNC(=O)C2CCCCN2C(=O)OC(C)(C)C)no1 (stereo not drawn),-4.46,2.7,-5.58,0.833,-2.83,0.744,1.29,4.89,3.23,13.6,-3.75
O=C(NC1CC1)N1CCc2ncnc(-c3ccncc3)c2CC1,5.45,10.7,17.6,1.38,-6.37,-55.4,12,4.1,2.08,25,-4.64
CC(C)c1ncc2c(n1)CN(Cc1nc(-c3cccs3)no1)CC2,-1.45,-10.8,-21.1,-6.68,-3.99,2.4,2.33,19.6,13.9,13.4,8.9
Cc1cnn(CC2CCCN2C(=O)c2ccc3cc[nH]c3c2)c1 (stereo not drawn),-1.42,1.27,3.59,1.53,-1.33,1.5,2.4,13.8,0,5.06,-8.72
COc1cccc(CCNS(=O)(=O)c2ccc(NC(C)=O)cc2)c1,-3.33,5.26,4.42,-2.24,-4.58,-8.28,17,21.2,1.06,10.4,-4.22
CNS(=O)(=O)c1ccc(C(=O)N2CCCC2c2cnn(C)c2)o1 (stereo not drawn),-2.43,7.89,-0.508,-1.15,8.12,0.719,-0.761,1.2,1.48,6.17,-6.23
